This note sets out measurements from PubChem BioAssay (Tox21).

Test [1] in a line: qHTS assay to identify aromatase inhibitors - cell viability counter screen (AID 743084;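 note: cells stimulated with testosterone during compound exposure; nearly all actives have a fitted effect of over 55% in size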; note: potency is the fitted concentration of half-maximal effect). (Quantitative high-throughput screening tests each substance at several concentrations.)
The target in test [2] is Aryl hydrocarbon receptor (Homo sapiens) (UniProt P35869). The test is described as follows: qHTS assay to identify small molecule that activate the aryl hydrocarbon receptor (AhR) signaling pathway (AID 743085).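 For activation: HG2L7.5c1 human HepG2 liver cells with stably integrated DRE-driven firefly reporter; series mostly up to about 70 µM.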 Note: nearly all actives have a fitted effect of over 15% in size. Note: potency is the fitted concentration of half-maximal effect. In short, it runs like this: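 Measured in HG2L7.5c1 cells: CellTiter-Fluor signal (30 min incubation, 37C) for viability, then luciferase luminescence (30 min, room temperature). Compound contact time was 24 h at 37C, following a 5 h pre-incubation.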

The nature of test [3]: qHTS assay to identify small molecule antagonists of the peroxisome proliferator-activated receptor gamma (PPARg) signaling pathway - cell viability counter screen (AID 743194). Note: nearly all actives have a fitted effect of over 55% in size. The essentials: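 PPARg-UAS-bla HEK293H cells were plated, rested 5 h at 37 C, then treated with compounds plus rosiglitazone (50 nM final) for 17 h at 37 C; viability was then read by CellTiter-Glo luminescence after 30 min at room temperature.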

Test [4] is described as follows: qHTS assay for small molecule agonists of the antioxidant response element (ARE) signaling pathway (AID 743202; active = well fitted activation curve with a large enough effect in the signal ratio in the repeat runs, not every such curve was filed as active; the % refers to the signal ratio; note: potency is the fitted concentration of half-maximal effect). In short, it runs like this: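 Read-out: LiveBLAzer B/G FRET substrate fluorescence after 2 h at room temperature, following 16 h compound treatment at 37 C of HepG2 cells carrying an ARE-driven beta-lactamase reporter.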
Test [5] is described as follows: qHTS assay for small molecule agonists of the antioxidant response element (ARE) signaling pathway - cell viability counter screen (AID 743203; calls by dose curve; note: nearly all actives have a fitted effect of over 55% in size). In short, it runs like this: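 Cells (ARE-bla HepG2, 2,000/well) receive DMSO-dissolved compounds after a 5 hrs rest. Plates incubate 16 hrs at 37C/5% CO2. CellTiter-Glo luminescence is then recorded after 30 min at room temperature.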

Test [6] can be described thus: qHTS assay for small molecule activators of the heat shock response signaling pathway - cell viability counter screen (AID 743209). Note: nearly all actives have a fitted effect of over 50% in size. In short, it runs like this: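 Quantitative HTS format, Tox21 10K library. HeLa cells carrying an HSE-driven beta-lactamase reporter were treated 5 h at 37 C, then assessed for viability by CellTiter-Glo luminescence.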
Test [7] in a line: qHTS assay for small molecule activators of the heat shock response signaling pathway (AID 743210; active = well fitted activation curve with a large enough effect in the signal ratio in the repeat runs, with a control signal flat, not every such curve was filed as active; the % refers to the signal ratio; note: series mostly up to about 63 µM). In short, it runs like this: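 HSE-bla HeLa cells (beta-lactamase reporter under heat shock response elements) were exposed to compounds for 5 h at 37 C, then loaded with LiveBLAzer B/G FRET substrate for 2.5 h at room temperature before fluorescence reading.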
Test [8] addresses Peroxisome proliferator-activated receptor gamma (Homo sapiens) (UniProt P37231). Kind of test: qHTS assay to identify small molecule agonists of the peroxisome proliferator-activated receptor gamma (PPARg) signaling pathway (AID 743094; active = well fitted activation curve with a large enough effect in the signal ratio in the repeat runs, not every such curve was filed as active; the % refers to the signal ratio). In short, it runs like this: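 Stably transfected HEK293H cells (GeneBLAzer PPARg UAS-bla) were incubated with test substances for 17 h at 37C after a 5 h pre-incubation; beta-lactamase activity was then detected by FRET substrate fluorescence.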

A short description of test [9]: qHTS assay to identify small molecule that activate the aryl hydrocarbon receptor (AhR) signaling pathway - cell viability counter screen (AID 743086).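 For viability change, negative = cytotoxic: HepG2 liver cells carrying the AhR DRE luciferase reporter; series mostly up to about 70 µM.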 Note: nearly all actives have a fitted effect of over 45% in size. Note: potency is the fitted concentration of half-maximal effect. The essentials: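 HepG2-AhR-luc (HG2L7.5c1) cells, 4000/well, were preincubated 5 h at 37C, exposed to compound in qHTS format for 24 hr at 37C, then given CellTiter-Fluor for 30 min; viability was read as fluorescence in the reporter wells.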

Test [10] concerns the target Peroxisome proliferator-activated receptor gamma (Homo sapiens) (UniProt P37231). The test is described as follows: qHTS assay to identify small molecule antagonists of the peroxisome proliferator-activated receptor gamma (PPARg) signaling pathway (AID 743191; calls by dose curve; note: series mostly up to about 63 µM; nearly all actives have a fitted effect of over 30% in size). In short, it runs like this:
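GeneBLAzer PPARg UAS-bla HEK293H cells carrying a UAS-driven beta-lactamase reporter were plated at 3000 cells/well, preincubated 5 h at 37C, then given compound for 17 h at 37C; LiveBLAzer B/G FRET substrate was read after 1 h at room temperature.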

Inconclusive results are not listed. Unmarked numbers belong to inactive results. Activity calls are given as the source filed them. Unless noted, calls come from the whole dose curve; as a rule, active = well fitted curve in the direction sought with a large enough effect in the repeat runs; inconclusive = weak or mixed curves; inactive = no such curve, though single readings can be large; an effect the other way counts as inactive or inconclusive.
% is set by controls: 0 for no effect and ±100 for the full control effect.

Aryl hydrocarbon receptor (Homo sapiens), sequence (P35869 whole entry, looked up): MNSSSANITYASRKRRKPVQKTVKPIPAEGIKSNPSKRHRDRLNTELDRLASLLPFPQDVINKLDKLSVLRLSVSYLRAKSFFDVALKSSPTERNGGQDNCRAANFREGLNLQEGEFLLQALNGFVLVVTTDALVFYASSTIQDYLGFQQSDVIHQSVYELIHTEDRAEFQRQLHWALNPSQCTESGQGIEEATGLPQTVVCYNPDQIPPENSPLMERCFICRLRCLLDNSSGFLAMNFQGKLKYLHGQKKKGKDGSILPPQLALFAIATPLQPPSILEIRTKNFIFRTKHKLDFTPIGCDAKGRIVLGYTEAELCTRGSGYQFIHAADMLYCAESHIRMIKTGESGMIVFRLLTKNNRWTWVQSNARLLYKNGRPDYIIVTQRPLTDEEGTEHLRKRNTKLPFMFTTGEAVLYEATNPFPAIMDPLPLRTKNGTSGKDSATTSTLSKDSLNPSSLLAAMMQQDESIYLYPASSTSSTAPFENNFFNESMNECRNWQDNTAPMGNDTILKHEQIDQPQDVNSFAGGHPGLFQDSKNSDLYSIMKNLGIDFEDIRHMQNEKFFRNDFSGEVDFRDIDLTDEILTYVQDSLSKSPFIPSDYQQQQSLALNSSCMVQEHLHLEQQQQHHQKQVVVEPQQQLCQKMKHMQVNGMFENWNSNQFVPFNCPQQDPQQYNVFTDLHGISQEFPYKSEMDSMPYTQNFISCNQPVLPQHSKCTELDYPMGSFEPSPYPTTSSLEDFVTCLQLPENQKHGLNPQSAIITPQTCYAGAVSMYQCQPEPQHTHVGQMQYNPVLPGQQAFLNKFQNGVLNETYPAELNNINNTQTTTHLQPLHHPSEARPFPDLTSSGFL
Peroxisome proliferator-activated receptor gamma (Homo sapiens), sequence (P37231 whole entry, looked up): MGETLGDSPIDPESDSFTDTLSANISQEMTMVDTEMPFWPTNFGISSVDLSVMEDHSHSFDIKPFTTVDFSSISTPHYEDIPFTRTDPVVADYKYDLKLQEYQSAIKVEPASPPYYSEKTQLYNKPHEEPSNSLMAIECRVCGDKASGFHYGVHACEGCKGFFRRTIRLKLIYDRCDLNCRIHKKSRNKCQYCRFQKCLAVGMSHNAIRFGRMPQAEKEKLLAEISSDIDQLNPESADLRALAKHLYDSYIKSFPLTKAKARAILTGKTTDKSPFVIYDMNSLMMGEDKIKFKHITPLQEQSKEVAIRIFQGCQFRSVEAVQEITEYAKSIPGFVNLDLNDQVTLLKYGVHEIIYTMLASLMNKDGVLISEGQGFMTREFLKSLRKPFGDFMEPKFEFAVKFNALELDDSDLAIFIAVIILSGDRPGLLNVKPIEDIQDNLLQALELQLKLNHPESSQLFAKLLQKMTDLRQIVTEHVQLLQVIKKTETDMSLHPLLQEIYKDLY

Consider `Nc1ccc(/C=C/c2ccc(N)cc2S(=O)(=O)O)c(S(=O)(=O)O)c1`, for which the Potency entry in [1] and in [2] was “inactive” in each case. Besides, the figures for the activity change, negative = cytotoxicity in test [3] and in test [6] were -0.597% [at 0.55 µM] and 6.28% [at 0.55 µM], respectively. In addition, the activation is -8.26% [at 0.756 µM] in test [4] and 0.7% [at 0.55 µM] in test [7]. For the same molecule, the viability change, negative = cytotoxic in test [5] is -11% [at 0.756 µM].

`CCCCC(CC)C(=O)OC(C)C` (stereo unspecified): the Potency result in [1], in [2] and in test [4] was “inactive” throughout. Besides, the result in test [8], in test [3], in test [5], in test [6] and in [7] was inactive.

For the molecule `C=CCOc1cc(Cl)ccc1C(=O)NCCN(CC)CC`, the Potency entry in test [1], in [2] and in test [4] was “inactive” each time. Also, the result in test [8], in test [3], in test [5], in [6] and in test [7] was inactive.

Turning to `COc1ccc(NS(=O)(=O)c2ccc(N)cc2)nn1`, the Potency result in [1], in test [2] and in [4] was “inactive” throughout. Besides, the molecule was classed as inactive in test [3], in test [5] and in test [7].

On to `O=CO`, for which the figures for the activity change, negative = cytotoxicity in test [1], in [3] and in [6] were -4.37% [at 8.47 µM], 15.3% [at 5.95 µM] and 8.14% [at 5.95 µM], respectively. Also, the figures for the activation in test [2], in test [4] and in test [7] were 0.579% [at 8.47 µM], -2.02% [at 8.36 µM] and -1.54% [at 5.95 µM], respectively. Further, the viability change, negative = cytotoxic in test [5] was -3% [at 8.36 µM].

Turning to `COc1cc(C=O)ccc1OC(=O)C(C)C`, the Potency result in test [1], in [9] and in test [4] was “inactive” in each case. The call in test [8], in [3], in test [5], in test [6] and in [7] was inactive.

On to `CC(=O)c1ccc(OCC(=O)N2CCCCC2)cc1`, for which the Potency entry in test [1], in test [9], in [10] and in test [4] was “inactive” in each case. Moreover, the outcome in test [3], in test [5], in [6] and in [7] was inactive.

`O=C1OC(=O)c2ccccc21`: the Potency entry in test [1], in test [9] and in [4] was “inactive” each time. For the same molecule, the molecule was called inactive in [8], in [3], in test [5], in [6] and in test [7].

Turning to `CC(C)CCCC(C)CC=O` (stereo unspecified), the Potency result in test [1], in [2] and in [4] was “inactive” each time. For the same molecule, the molecule was classed as inactive in [3], in test [5], in [6] and in test [7].

`CNCc1ccccc1`: the Potency entry in test [1], in test [9], in test [10] and in test [4] was “inactive” in each case. Also, the molecule was classed as inactive in test [3], in test [5] and in [7].

Regarding `COc1ccc(N=Nc2cc(C)c(N=Nc3ccc(S(=O)(=O)O)cc3)cc2OC)cc1`, the Potency in [1] and in [9] was 48.6 µM (active) throughout. Further, the call in test [8], in test [3], in [5] and in [6] was inactive.

As to `O=C1NC2NC(=O)NC2N1` (stereo unspecified), the Potency entry in test [1], in test [2], in test [10] and in test [4] was “inactive” each time. Further, the result in test [3], in test [5], in [6] and in [7] was inactive.

As for `CN[C@@H]1[C@H](O)[C@H](NC)[C@H]2O[C@@]3(O)C(=O)C[C@@H](C)O[C@H]3O[C@@H]2[C@H]1O`, the Potency result in [1], in [9], in [10] and in [4] was “inactive” throughout. Also, the result in test [8], in test [3], in test [5] and in [7] was inactive.

With `NC(=O)C1(N2CCCCC2)CCN(CCCC(=O)c2ccc(F)cc2)CC1`, the Potency result in test [1], in test [9], in [10] and in [4] was “inactive” throughout. Also, the result in test [8], in test [3], in test [5] and in test [6] was inactive.

On to `C1CCN2C[C@@H]3C[C@@H](CN4CCCC[C@@H]34)[C@H]2C1`, for which the Potency result in test [1], in test [2] and in test [4] was “inactive” in each case. The molecule was called inactive in test [3], in [5], in test [6] and in test [7].

Turning to `CC(C)COC(=O)COc1ccc(Cl)cc1Cl`, the Potency entry in test [1], in [2] and in test [4] was “inactive” each time. For the same molecule, the molecule was called inactive in test [5], in test [6] and in test [7].

With `O=C(O)c1c(Cl)ccc(Cl)c1Cl`, the Potency result in test [1], in [9] and in [4] was “inactive” throughout. The molecule was classed as inactive in [8], in test [3], in [5] and in test [7].

On to `Cc1ccccc1N1CCN(CCc2nnc3n2CCCC3)CC1`, for which the Potency result in test [1], in test [9], in test [10] and in [4] was “inactive” throughout. Moreover, the molecule was called inactive in test [3], in [5], in [6] and in test [7].

Take `Cc1cc(O)c2c(c1)C(=O)c1cccc(O)c1C2=O`: the Potency entry in test [1] is “inactive”. In addition, the Potency in [2] was 26.7 µM (active); in [4], 10.6 µM (active). In addition, the molecule was classed as inactive in test [8], in test [3] and in test [5].

With `C1=CCC(c2ccccc2)CC1` (stereo unspecified), the Potency result in test [1], in test [2] and in test [10] was “inactive” each time. Besides, the result in test [3], in [5], in [6] and in test [7] was inactive.

On to `NS(=O)(=O)c1ccccc1OC(F)(F)F`, for which the Potency result in [1], in [2] and in test [10] was “inactive” throughout. Also, the call in [8], in test [3], in test [5], in test [6] and in [7] was inactive.

As to `CCC(C)(CCC(C)C)C(=O)[O-].CCC(C)(CCC(C)C)C(=O)[O-].[Zn+2]` (stereo unspecified), the Potency result in test [9] and in test [4] was “inactive” each time. Also, the result in test [5] and in [6] was inactive.

In the case of `CC(=O)OC(C)(C)Cc1ccccc1`, the result in test [3], in test [5], in test [6] and in test [7] was inactive.

On to `CC(=O)OC[C@H]1O[C@@H](OC(C)=O)[C@H](OC(C)=O)[C@@H]1OC(C)=O`, for which the Potency result in test [10] was “inactive”. For the same molecule, the result in [3], in [5], in [6] and in test [7] was inactive.

With `O=S(=O)(O)c1cc(O)ccc1O`, the result in [3], in test [5], in [6] and in test [7] was inactive.

Regarding `CC(=O)N1CCN(c2ccc(O)cc2)CC1`, in test [10], the Potency entry was “inactive”. For the same molecule, the result in [3], in test [5], in test [6] and in [7] was inactive.

Turning to `O=C(O)c1ccc(OCCN2CCCCC2)cc1`, the Potency entry in test [10] and in test [4] was “inactive” each time. In addition, the outcome in [3], in [5], in test [6] and in [7] was inactive.
